Results taken from PMC4336329 (PLoS ONE, 2015).
Among all 310,000 compounds or so, about 14,000 (4.5%) showed an effect of 50% or more. The effect is printed as a negative number. For the sample, strong results were picked, then their nearest neighbours and some compounds at random.

target: human ether-à-go-go-related gene (hERG) potassium channel (human, UniProt Q12809); assay: primary screen, population patch clamp on CHO cells stably expressing hERG; higher = less effect of the substance
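Further: peak tail current of the secondary pulse compared with the same well before compound.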

Chain of human ether-à-go-go-related gene (hERG) potassium channel (Q12809 whole entry, looked up): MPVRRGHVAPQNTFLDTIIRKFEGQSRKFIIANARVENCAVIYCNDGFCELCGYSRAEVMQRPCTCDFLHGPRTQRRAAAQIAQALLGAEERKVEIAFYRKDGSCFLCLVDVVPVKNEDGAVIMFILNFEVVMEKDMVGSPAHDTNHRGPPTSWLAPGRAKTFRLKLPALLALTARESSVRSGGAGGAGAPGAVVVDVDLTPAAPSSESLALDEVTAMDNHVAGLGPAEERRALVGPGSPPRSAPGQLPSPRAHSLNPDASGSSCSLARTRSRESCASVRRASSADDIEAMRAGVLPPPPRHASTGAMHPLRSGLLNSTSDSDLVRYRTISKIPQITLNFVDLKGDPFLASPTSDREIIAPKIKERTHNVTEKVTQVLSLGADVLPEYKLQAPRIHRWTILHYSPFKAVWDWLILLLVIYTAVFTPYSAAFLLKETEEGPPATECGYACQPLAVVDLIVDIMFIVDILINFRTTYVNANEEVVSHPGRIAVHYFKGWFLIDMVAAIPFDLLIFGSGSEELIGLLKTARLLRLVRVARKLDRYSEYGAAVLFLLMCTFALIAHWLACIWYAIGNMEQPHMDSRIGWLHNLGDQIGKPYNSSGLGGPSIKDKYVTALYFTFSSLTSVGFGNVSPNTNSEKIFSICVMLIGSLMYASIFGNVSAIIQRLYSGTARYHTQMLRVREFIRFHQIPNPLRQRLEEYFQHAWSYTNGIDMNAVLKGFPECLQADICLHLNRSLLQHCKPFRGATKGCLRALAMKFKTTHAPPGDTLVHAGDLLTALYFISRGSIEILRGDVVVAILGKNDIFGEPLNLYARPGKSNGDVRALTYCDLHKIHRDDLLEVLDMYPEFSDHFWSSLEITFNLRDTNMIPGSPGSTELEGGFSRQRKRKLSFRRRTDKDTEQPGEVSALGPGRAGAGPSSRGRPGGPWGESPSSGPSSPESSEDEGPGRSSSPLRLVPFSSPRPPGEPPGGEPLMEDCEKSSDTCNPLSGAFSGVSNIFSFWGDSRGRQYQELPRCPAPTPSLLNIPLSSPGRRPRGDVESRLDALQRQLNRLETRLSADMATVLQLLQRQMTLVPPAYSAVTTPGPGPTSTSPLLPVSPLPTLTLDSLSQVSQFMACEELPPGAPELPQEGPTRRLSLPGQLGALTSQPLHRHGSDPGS

| SMILES | hERG current change (%, negative = inhibition) at 10uM [%] |
| --- | --- |
| Cc1ccc(C(=O)NCC(=O)OCC(=O)c2ccccc2)s1 | -12.6 |
| O=C(CCN=C1NS(=O)(=O)c2ccccc21)OCC(=O)c1ccc(F)c(F)c1 | 11 |
| Cc1cccc(NC(=O)CN2C(=O)N/C(=C\c3ccc(N4CCOCC4)cc3)C2=O)c1 | 9.92 |
| CCOc1ccc(OCCC(=O)N2CCN(S(=O)(=O)c3ccc(F)cc3)CC2)cc1 | -6.61 |
| COc1ccc2nc(SC(C)C(=O)NC3(C#N)CCCCC3)[nH]c2c1 (stereo not shown) | -20.1 |
| COc1ccccc1NC(=O)CSc1nc2sc(C)c(C)c2c(=O)n1C | 6.42 |
| Cc1ccc(C)c(-c2cc(C(=O)Nc3cccnc3)c3ccccc3n2)c1 | -61 |
| Cn1c(Cn2c(=O)sc3ccccc32)nnc1SCc1cccc(F)c1 | -11.6 |
| COc1ccc(C2(O)CCN(CC(=O)Nc3nc(-c4ccccc4)cs3)CC2)cc1 | -10.1 |
| O=C(COC(=O)c1cc([N+](=O)[O-])ccc1N1CCOCC1)NCc1ccc(F)cc1 | -53.7 |
| COC(=O)[C@]1(C)N[C@H](c2ccc(SC3CCCCC3)c(OC)c2)[C@@H]2C(=O)N(C)C(=O)[C@@H]21.O=C(O)C(F)(F)F | -16.6 |
| CCOCCCNS(=O)(=O)c1cc2[nH]c3c(c2cc1C)C(=O)CC(C)(C)C3 | -6.44 |
| COc1cc(CCN2C(=O)N[C@@H](CCc3ccccc3)C(C(C)=O)=C2C)cc(OC)c1OC | -12.6 |
| COc1cccc(C(=O)NNC(=O)c2ccc3ccccc3c2O)c1 | 7.66 |
| CC1CCCCN1C(=O)CCc1nnc(Cc2c[nH]c3ccccc23)o1 (stereo not shown) | 4.94 |
| CCOC(=O)N1CCN(c2cccc(C)c2C)CC1 | -2.36 |
| Cc1nn(C)cc1CNC(=O)C1C2CCC(O2)C1C(=O)O (stereo not shown) | 23.7 |
| O=C(COc1ccccc1)N(Cc1cc2ccccc2[nH]c1=O)CC1CCCO1 (stereo not shown) | -1.24 |
| Cc1c(CN(C)Cc2cn(C)nc2-c2ccccc2F)[nH]c2ccccc12 | -6.24 |
| CN(C)S(=O)(=O)c1cccc(NC(=O)C2Cc3ccccc3CN2C(=O)c2ccccc2)c1 (stereo not shown) | 4.2 |
| COc1ccc(N(CC(=O)NCCSc2ccccn2)S(=O)(=O)c2ccc(C)cc2)cc1OC | -17.7 |
| CC1=N/C(=C/c2cc(Br)cc(Br)c2O)C(=O)O1 | 17 |

| SMILES | hERG current change (%, negative = inhibition) at 10uM [%] |
| --- | --- |
| COc1cc(N2C(=O)CC3(CCCC3)CC2=O)cc(OC)c1OC | 4.04 |
| CCN(CC(=O)NC1CCS(=O)(=O)C1)S(=O)(=O)c1ccccc1 (stereo not shown) | 7.7 |
| O=C(CN1C2CCCC1CC(NC(=O)c1ccco1)C2)Nc1ccccc1 (stereo not shown) | -45.2 |
| COc1ccc(C2=NS(=O)(=O)N(C)C(C(=O)N(C)Cc3ccccc3)=C2)cc1 | -69.9 |
| O=C(c1ccc(C(=O)N2CCCc3ccccc32)nc1)N1CCCc2ccccc21 | -9.08 |
| Cc1ccc2nc(N/N=C/c3ccco3)cc(C)c2c1 | -64.3 |
| C/C(=N/OC(=O)c1ccc(C)cc1)c1ccc(N2C(=O)C3CCCCC3C2=O)cc1 (stereo not shown) | 16 |
| CN(C)CCNC(=O)/C(=C/c1ccc(-c2cccc([N+](=O)[O-])c2)o1)NC(=O)c1ccccc1 | -75.4 |
| CCOC(=O)c1cc2occc2n1CCCN1C(=O)c2ccccc2C1=O | -23.5 |
| COc1ccc(C)cc1NC(=O)NC1CCCCCCC1 | 21 |
| CS(=O)(=O)N(CC(=O)N1CCN(Cc2ccccc2)CC1)c1cccc([N+](=O)[O-])c1 | -75.5 |
| COc1cc2c3cc1Oc1cc(ccc1O)C[C@@H]1c4c(cc(OC)c(O)c4Oc4ccc(cc4)C[C@H]3N(C)CC2)CCN1C | -37 |
| Cc1cc(C(=O)CSc2nc3ccccc3[nH]2)c(C)n1CC1CCCO1 (stereo not shown) | -12.5 |
| Cc1ccc2nc(N(CCN(C)C)C(=O)C3=COCCO3)sc2c1.Cl | -44.1 |
| Cc1ccc(NCc2nnc(SCC(=O)Nc3cccc(O)c3)n2CC2CCCO2)c(C)c1 (stereo not shown) | -68.2 |
| Cc1ccccc1N1CCN(Cc2nc(Cc3ccccc3F)no2)CC1 | -3.53 |
| Cc1cc(N2CCN(c3ccccc3)CC2)n2c(n1)nc1ccccc12 | -68.7 |
| N#CCCN(Cc1ccccc1)S(=O)(=O)c1cccs1 | -16.5 |
| O=C(CSc1nc2ccccc2[nH]1)Nc1ccc(N2CCOCC2)cc1 | 8.65 |
| CN1CCN(C(=O)c2ccccc2-c2nc(-c3ccccc3)no2)CC1 | -25.5 |
| COc1ccc(S(=O)(=O)N2CCN(c3ccccc3OC)CC2)cc1OC | -2.71 |
